HepG2 tox – qHTS for Inhibitors of TGF-b: Cytotox Counterscreen | HepG2 CAGA-GFP viability, ATP luminescence, 18 h | Potency, µM (doses to about 46.1 µM), without a hit: at the highest dose activity change, negative = cytotoxicity, hits mostly cytotoxic | 410,000 compounds, 0.76% hits | AID 588856, 2011; further: potency means the concentration at half of the fitted maximal effect
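HepG2 CAGA-GFP cells (1000/well, DMEM with 1% FBS) received compound, then TGF-beta at 500 pg/mL final, and were incubated 18 hours at 37 degrees C. Viability was read by CellTiter-Glo luminescence. Media-only wells were set as complete cell-killing and DMSO as no toxicity.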
TGFb SMAD3 inh – qHTS for Inhibitors of TGF-b; HepG2 CAGA-GFP TGF-b/SMAD3 reporter, GFP fluorescence, 18 h; TGF-beta stimulated, 500 pg/mL final; Potency, µM (series often up to 46.1 µM), for the others: top-dose activity, negative = inhibition, hits mostly inhibitors; 410,000 compounds, 1.2% hits; AID 588855, 2011; further: potency means the concentration at half of the fitted maximal effect; on the % scale 0 is the no-effect control and ±100 the full control effect; nearly all actives have a fitted effect of over 65% in size
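GFP signal (ex488/em500-530) from TGF-beta-stimulated HEPG2 CAGA-GFP cells, 500 pg/mL final, 18 h at 37 degrees C in DMEM plus 1% FBS, normalized to unstimulated and DMSO-stimulated controls.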
DT40 TDP1 CPT – qHTS for Inhibitors of human tyrosyl-DNA phosphodiesterase 1 (TDP1): qHTS in cells in presence of CPT; chicken DT40 Tdp1-/-;hTDP1 cells + 20 nM CPT, ATP luminescence, 48 h; Potency, µM (series often up to 46.2 µM), inactives show at the top dose activity change, negative = growth inhibition, hits mostly inhibitors; 420,000 compounds, 12% hits; further: potency means the concentration at half of the fitted maximal effect; on the % scale 0 is the no-effect control and ±100 the full control effect; nearly all actives have a fitted effect of over 55% in size
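Chicken DT40 Tdp1-/- cells stably complemented with human TDP1 were seeded at 400 cells/well in medium containing 20 nM camptothecin, exposed to pin-transferred compounds, and grown at 37 °C for at least 48 hr. Viability was read as ATP luminescence.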
TDP1 cell noCPT – qHTS for Inhibitors of human tyrosyl-DNA phosphodiesterase 1 (TDP1): qHTS in cells in absence of CPT; AID 686978, 2013; 420,000 compounds, 15% hits; DT40 Tdp1-/- hTDP1 cells, no CPT, ATP luminescence, 48 h; Potency, µM (doses to about 46.2 µM), for the others: at the top dose activity change, negative = growth inhibition, usual class: inhibitors; further: potency means the concentration at half of the fitted maximal effect; on the % scale 0 is the no-effect control and ±100 the full control effect; nearly all actives have a fitted effect of over 55% in size
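A cellular qHTS used chicken DT40 cells lacking endogenous Tdp1 but carrying stably transfected human TDP1. Compounds were applied without camptothecin, and cell growth kinetics were judged by ATP-dependent luminescence after ≥48 hr.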
IL1B secr inh – qHTS for Inhibitors of Inflammasome Signaling: IL-1-beta AlphaLISA Primary Screen; THP-1 LPS/ATP IL-1B secretion, AlphaLISA, 16 h; active compounds read low; activity change, % at 57.5 µM; 360,000 compounds, 4.7% hits; AID 743279, 2014; in the data active means activity change below about -50%; inconclusive means mostly about -30% to -49%; further: on the % scale 0 is the no-effect control and ±100 the full control effect
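THP-1 cells pretreated 1 hr with compounds (up to 57.5 uM final), then stimulated with LPS (250 ng/mL final) plus ATP (1.25 mM final); secreted IL-1B measured by AlphaLISA after 16 hr, decreased signal indicating inhibition.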
TDP1 block – qHTS Assay for Inhibitors of Tyrosyl-DNA Phosphodiesterase (TDP1). Tyrosyl-DNA phosphodiesterase 1 (Homo sapiens), Q9NUW8. recombinant TDP1, AlphaScreen DNA substrate cleavage. Potency, µM (titrated, usually from 130 µM), without a hit: at the top dose activity change, negative = inhibition, usual class: inhibitors. 350,000 compounds, 0.28% hits. AID 485290, 2010; further: potency means the concentration at half of the fitted maximal effect; on the % scale 0 is the no-effect control and ±100 the full control effect; nearly all actives have a fitted effect of over 40% in size
Target sequence (Q9NUW8 whole entry, looked up): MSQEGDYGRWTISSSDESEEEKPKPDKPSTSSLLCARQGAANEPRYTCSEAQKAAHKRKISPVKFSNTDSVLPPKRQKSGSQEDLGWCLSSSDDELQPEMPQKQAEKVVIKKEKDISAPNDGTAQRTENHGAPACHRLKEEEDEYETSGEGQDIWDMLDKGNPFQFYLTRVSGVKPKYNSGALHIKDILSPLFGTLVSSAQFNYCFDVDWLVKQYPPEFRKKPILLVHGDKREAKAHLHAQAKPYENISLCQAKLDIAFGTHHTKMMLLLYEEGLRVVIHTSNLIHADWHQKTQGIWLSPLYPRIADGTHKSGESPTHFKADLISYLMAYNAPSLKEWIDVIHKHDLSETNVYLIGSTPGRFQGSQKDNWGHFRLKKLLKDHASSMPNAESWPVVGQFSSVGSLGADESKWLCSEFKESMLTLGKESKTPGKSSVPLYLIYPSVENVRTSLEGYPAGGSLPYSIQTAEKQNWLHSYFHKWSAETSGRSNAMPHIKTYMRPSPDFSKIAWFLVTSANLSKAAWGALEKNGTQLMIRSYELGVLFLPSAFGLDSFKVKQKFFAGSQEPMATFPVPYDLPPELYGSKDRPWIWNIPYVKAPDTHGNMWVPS
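AlphaScreen read-out: signal falls as enzyme removes the 3' tyrosine-FITC from a 5'-biotinylated DNA oligo (15 nM, 5 min, RT). Enzyme was E. coli-made recombinant Tdp1 at 1 nM, exposed to compound for 15 min beforehand; beads 10 ug/ml, 10 min.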
An asterisk follows results filed as active; ? = inconclusive; / = not tested or not shown; [ ] = another dose, or the depositor's remark. A selection: hits, their analogues and other compounds. The true share with any hit is near 19%. Unless noted, the call rests on the fitted dose curve; in most records, active means well fitted curve in the direction sought with a large enough effect; inconclusive means small, poorly fitted or top-dose-only effect, or another doubt; inactive means no such curve, though single readings can be large; an effect the other way counts as inactive or inconclusive.

SMILES	HepG2 tox	TGFb SMAD3 inh	DT40 TDP1 CPT	TDP1 cell noCPT	IL1B secr inh	TDP1 block
Cc1ccc([N+](=O)[O-])c(OCCN2CCC(Cc3ccccc3)CC2)c1	3%	3%	?	?	-99*	-3%
Cc1cccc2cc(CN(CC3CCCO3)C(=O)c3ccccc3F)c(N(C)C)nc12 (stereo not drawn)	/	/	-1%[9.04 µM]	-15%	/	/
CC(C)(C)N1C(=O)[C@H]2[C@H]3[C@H](O)[C@H](O)C/C(=N/OCc4ccccc4)[C@@H]3CC[C@@H]2C1=O	/	/	/	/	/	5%[21 µM]
COc1ccc(C2CC(c3ccc(Br)cc3)=NN2C(=O)CSC2=NCCS2)cc1 (stereo not drawn)	-19%	-16%	16µM*	16µM*	-65*	3%
O=[N+]([O-])c1ccccc1S(=O)(=O)NCC1CCC(CNCC2CCc3ccccc3C2)CC1 (stereo not drawn)	/	/	/	/	/	12%
O=C(c1cc(Sc2ccc(Cl)cc2)nc2ccccc12)N1CCN(c2ccccn2)CC1	-8%	-26%	?	?	-7	7%
COc1ccccc1N1CCN(C(=O)c2ccc(COc3cccc4c3OC(C)(C)C4)cc2)CC1	-2%	?	?	16µM*	?	/
CCc1ccccc1OCCCOc1ccc(OC)cc1	-24%	?	1%	0%	41	0%
COc1ccc(N2CCN(Cc3nc4scc(-c5ccccc5)c4c(=O)[nH]3)CC2)cc1	-7%	-28%	?	8%	18	7%
Cc1ccc(N=c2ssnc2Cl)cc1	-44%	?	5.8µM*	3.7µM*	-17	7%
CCOC(=O)C1CCN(c2ccc(-c3cccs3)nn2)CC1	7.1µM*	4%	?	?	37	/
Cc1ccc(-c2nc3c4ccccc4n(CC(=O)N4CCN(c5ccc(F)cc5)CC4)c(=O)n3n2)cc1	5%	10%	-7%	-16%	/	5%
CC(=O)c1cccc(NC2c3ccccc3C(=O)N2Cc2ccc3c(c2)OCO3)c1 (stereo not drawn)	-4%	-2%	?	21µM*	-10	8%
OCC1(Cc2ccc(F)cc2F)CCCN(Cc2ccc(Cl)cc2)C1 (stereo not drawn)	-51%	?	?	?	-23	3%
COc1ccc(N2CCN(Cc3cc(=O)oc4cc(-c5ccccc5)c(O)cc34)CC2)cc1	-17%	2%	5.8µM*	6.5µM*	0	4%
CCC[C@@H](CN1CCC[C@H]1CN1C(N)=NC[C@H]1CC(C)C)N1C[C@@H](Cc2ccccc2)N(CCc2ccc(Cl)c(Cl)c2)C1=N	-27%	5%	21µM*	?	-69*	1%
CC(C)c1ccc(C(=O)N2CCCN(C(=O)c3ccc(C(C)C)cc3)CC2)cc1	-3%	-4%	-24%	0%	-13	2%
CCc1ccc(N2C(=O)c3sc4nnc(-c5ccccc5)c(=O)n4c3C2=O)cc1	6%	-5%	12µM*	13µM*	38	6%
COc1ccc(S(=O)(=O)N(C)C[C@H]2Oc3cc(Br)ccc3S(=O)(=O)N([C@H](C)CO)C[C@H]2C)cc1	-42%	-6%	?	21µM*	23	/
CCCCNC(=O)C1(C)CCN1Cc1cccc2c(OC)cc(C(=O)OCC)cc12 (stereo not drawn)	-55%	?	?	13µM*	?	/
Cc1ccc(Cn2c(C(=O)O)c(CNCc3ccc(C)o3)c3ccc(C)cc32)cc1	-70%	?	?	?	/	10%
CC1CCN(C(=O)c2ccc(N3C(=O)C4CCC(C)CC4C3=O)cc2)CC1 (stereo not drawn)	-5%	-26%	5%	-20%	/	0%

Source: PubChem BioAssay
